Screening results from PubChem BioAssay.
L major viab = Leishmania major promastigote growth inhibition; Leishmania major promastigotes, resazurin fluorescence viability; actives 9% (n = 200,000); inhibition, % at 10 µM; AID 1063; in the data active = inhibition above about 50%;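 also: promastigotes grown with compound for 44 hours at 28 °C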
Insulin prom inh = TRM-6 insulin promoter activity inhibition. TRM-6 cells (human fetal islet line), insulin promoter-eGFP reporter, imaging; reporter expression induced with tamoxifen. inhibition, % at 2 µM. actives 0.9% (n = 130,000);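 active = inhibition above the mean plus 3 SD, with well images judged a real hit on visual review, cut at about 60% in these data, passing the limit was not always enough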
HCT116 bCat-KO = beta-catenin-lacking colon tumor cell growth suppression | AID 818 | viability, % at 10 µM | actives 1.5% (n = 140,000) | HCT116 beta-catenin knockout viability, CellTiter-Glo, 60 h; stronger effect = lower value;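 active = viability at or under a set limit, the compound median less 4 SD, cut at about 6% in these data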
Autophagy HCS = autophagy modulation, high-content screen; MEF GFP-LC3 puncta imaging; test concentration mostly 10 µM; calls only at 10 µM (by protocol); actives 0.98% (n = 190,000); AID 463193;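 active = percentage of spot-positive cells more than 3 SD above its plate mean, without a fluorescence outlier flag or 80% toxicity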
PTEN del growth = growth suppressors of cells with PTEN tumor suppressor deletion; HCT116 PTEN-null viability, CellTiter-Glo, 60 h; stronger effect = lower value; viability, % at 10 µM; actives 1.2% (n = 140,000);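 active = viability at or below a set limit, 4 SD under the median of all tested compounds, cut at about 3.7% in these data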;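 also: PTEN knockout HCT116 line with beta catenin targeted HCT116 as companion control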
Ins promoter up = MIN6 insulin promoter up-regulation; actives 0.3% (n = 190,000); MIN6 insulin promoter-GFP reporter, high-content imaging; stronger effect = higher value; AID 1625; z-score at 5 µM;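 active = z-score above 3 at 5 µM with at least 500 cells counted in the well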
A number is an active result; 0 = inactive; ? = inconclusive; - = no result given; + = active, no number. Most compounds without a hit are left out; they make up all but 9.6% or so of the library.

SMILES	L major viab	Insulin prom inh	HCT116 bCat-KO	Autophagy HCS	PTEN del growth	Ins promoter up
COCCn1c(N)c(C(=O)NCC2CCCO2)c2nc3ccccc3nc21 (centres undefined)	0	-	0	0	0	0
COc1cccc(OCCOCCOc2ccc(C)cc2[N+](=O)[O-])c1	0	0	0	0	0	?
Cc1ccc(OCCCCn2ccnc2)c([N+](=O)[O-])c1	96	-	-	0	-	0
CCCOc1ccc(/C=N/NC(=S)Nc2ccccc2[N+](=O)[O-])c(O)c1	98	0	0	0	0	?
CCN(CC)c1ccc2cc(-c3nc4ccccc4[nH]3)c(=O)oc2c1	0	-	0	+	0	-
CCOC(=O)c1c(C)cc(C)n2c1nc1ccccc12	0	75.0	0	0	0	0
CCN1CCN(CC(=O)N/N=C/c2ccc(F)cc2F)CC1	0	0	0	0	0	0
CCOCCCNCc1ccc(OCc2ccccc2C)c(OC)c1	98	-	-	0	-	0
Cn1c(=O)c(C(=O)CN2CCCCCC2)c(N)n(Cc2ccccc2)c1=O	0	-	-	0	-	0
O=S(=O)(c1cccs1)N1CCN(CC(O)COc2cccc(Br)c2)CC1 (centres undefined)	98	0	0	0	0	0
NC(=O)c1c(NC(=O)C2COc3ccccc3O2)sc2c1CCN(Cc1ccccc1)C2 (centres undefined)	0	0	-	+	-	0
COc1cccc(/C=C/C(=O)c2ccc(C)c([N+](=O)[O-])c2)c1	76	0	2.7	0	2.4	0
COc1ccc(NC(=O)CN(C)S(=O)(=O)c2ccccc2)cc1	0	0	0	0	0	0
CC(C)OC(=O)c1ccc(NC(=O)c2ccco2)cc1	55.6	0	0	0	0	0
CC1(C)CC(=O)C2=C(C1)N(N1CCOCC1)C(N)=C(C#N)C2c1cccnc1 (centres undefined)	0	0	0	0	0	0
Nc1nc(SCc2ccccc2Cl)nc2nc3c(cc12)CCCC3	0	-	0	0	0	0
CCOC(=O)c1c(NC(=O)c2ccc(-n3cnnn3)cc2)sc2c1CCCC2	0	0	3.4	0	0	0
O=C(/C=C/c1ccccc1)NC(=S)Nc1ccccc1C(=O)NC1CCCCC1	99.5	0	0	0	0	-
CCOC(=O)c1nn(-c2ccccc2)c2nnc(Cc3ccc(C)cc3)c(=O)n12	0	77	0	0	0	0
C=C(C)c1nc2cc(OC)c(OC)cc2c(=O)o1	0	0	0	0	0	0
CCOC(=O)C1CCCN(Cc2nc(N)nc(Nc3ccc(Cl)cc3)n2)C1 (centres undefined)	71	0	0	0	0	0
CSc1ccc(S(=O)(=O)N(C)Cc2ccccc2)cc1	0	0	-	0	-	0
COc1ccc(NC(=O)c2ccco2)cc1NC(=O)c1c(F)c(F)c(OC)c(F)c1F	0	0	0	0	0	-
COc1cc(OC)c2c(c1)S(=O)(=O)C(c1ccccc1)=C2N	0	0	-	0	-	0
O=C(N/N=C/c1cccc(O)c1)c1ccccc1O	-	-	-	-	-	0
SMILES	L major viab	Insulin prom inh	HCT116 bCat-KO	Autophagy HCS	PTEN del growth	Ins promoter up
COc1ccc(NC(=O)OCCn2c([N+](=O)[O-])cnc2C)cc1	54	0	0	0	0	0
O=C(N/N=C/c1cc2c(cc1[N+](=O)[O-])OCO2)c1ccccn1	0	0	-	0	-	-
O=c1c(OC2OC(CO)C(O)C(O)C2OC2OC(CO)C(O)C(O)C2OC2OC(CO)C(O)C(O)C2O)c(-c2ccc(O)c(O)c2)oc2cc(O)cc(O)c12 (centres undefined)	-	-	-	-	-	0
CC(=O)c1ccccc1OCC(O)CN1CCN(CCN2C(=O)c3cccc4cccc(c34)C2=O)CC1 (centres undefined)	99	-	-	0	-	0
COc1ccc(NC(=O)N(C2CCCCC2)C(C)c2ccco2)c(OC)c1 (centres undefined)	0	-	0	0	0	0
COc1c(F)c(F)c(C(=O)Nc2ccc(NC(=O)c3ccco3)cc2)c(F)c1F	63.7	0	0	0	0	0
CC(C(=O)Nc1ccccc1-c1ccccc1)N1CCN(C(=O)c2ccccc2)CC1 (centres undefined)	-	-	-	-	-	0
COC(=O)c1cc2sc(Cl)cc2n1Cc1nc(-c2ccccc2)oc1C	0	-	0	0	0	0
c1ccc(C2CCC(N3CCNCC3)CC2)cc1 (centres undefined)	91	-	0	0	0	-
COc1ccc(CSc2nncn2C)cc1[N+](=O)[O-]	52	0	0	0	0	0
CN1CCN(c2ccc(NC(=O)c3ccc4c(c3)OCO4)cc2)CC1	0	-	0	0	0	-
Cc1cccn2c(=O)c3cc(C(=O)N(C)C)n(C)c3nc12	87.4	-	0	0	0	0
O=C(Nc1nc2cc3c(cc2s1)OCCO3)c1ccncc1	95	-	-	0	-	0
COc1ccccc1COn1c(=O)c(-c2ccco2)[n+]([O-])c2ccccc21	0	-	-	0	-	0
O=C(Nc1ccc(Cl)cc1)N1CCC(CO)(Cc2ccccc2)CC1	0	0	-	0	-	0
CC1=CC(C)(C)N=C(Nc2nc(C)c3cc(C)cc(C)c3n2)N1	97	0	-	0	-	0
CCCCCn1c(N2CCN(Cc3ccccc3)CC2)nc2c1c(=O)[nH]c(=O)n2C	100	0	0	0	0	0
COC(=O)C1=C(C)OC(N)=C(C#N)C1c1c(C)nn(C)c1C (centres undefined)	0	0	0	0	0	0
O=C(N/N=C/c1ccc(OCc2cnc(Cl)s2)cc1)c1ccncc1	0	0	-	0	-	0
CCC1=C(OC(=O)c2ccccc2)C(C)(C)C(c2ccccc2)OC1=O (centres undefined)	0	0	0	0	0	0
O=C1Nc2ccccc2N(O)N1c1cc(-c2ccc(Cl)cc2)[nH]n1	0	0	-	0	-	0
COc1ccc(NC(=S)NNC(=O)CCn2cc([N+](=O)[O-])cn2)cc1	0	88	-	0	-	0
Cc1ccc2c(c1)c1c3n2CCCNC3CCC1 (centres undefined)	0	-	0	0	0	?
CCC(=O)NC(c1cccs1)c1ccc2cccnc2c1O (centres undefined)	100	-	-	0	-	0
COc1ccccc1N1CCN(C(CNS(=O)(=O)c2ccc(C)cc2)c2cccnc2)CC1 (centres undefined)	95.9	0	0	0	0	-
O=S(=O)(/C=C/c1ccccc1)N1CCN(Cc2ccc3c(c2)OCO3)CC1	85	-	-	0	-	0
COc1ccc(OCc2cccc(C(=O)Nc3ccc(CN4CCCCC4)cc3)c2)cc1	78.3	0	0	0	0	0
COc1cc(/C=C/C(=O)c2ccc(C)c([N+](=O)[O-])c2)cc(OC)c1O	79	-	2.4	0	3.0	0
